Source: PubChem BioAssay (NCI)
This is part of a sample that, as a whole, favours compounds with a hit. Of some 83,000 tested, about 20% had one in any assay.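 For each line, cells grew in 96-well plates with the test compound present at a single concentration for 48 hours.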 Values without a mark were called inactive. Active and inactive are the calls of the source. Rule for the calls: active = growth percent below 10; inactive = the rest.

Tests used:
Experiment in all cases: NCI-60 one-dose screen, 48 h (100 = growth as untreated, 0 = no growth, -100 = all killed)
Details in all cases: 10 µM unless noted
NCI-H23 lung = system: NCI-H23 lung
NCI-H226 lung = system: NCI-H226 lung
NCI-H322M lung = system: NCI-H322M lung
HOP-62 NSCLC = system: HOP-62 NSCLC
NCI-H460 lung = system: NCI-H460 lung
HOP-92 NSCLC = system: HOP-92 NSCLC
NCI-H522 lung = system: NCI-H522 lung
A549/ATCC NSCLC = system: A549/ATCC NSCLC
786-0 renal = system: 786-0 renal
COLO 205 colon = system: COLO 205 colon
DU-145 prostate = system: DU-145 prostate
K-562 leukemia = system: K-562 leukemia
MALME-3M melanoma = system: MALME-3M melanoma
MDA-MB-231 breast = system: MDA-MB-231 breast
RXF 393 renal = system: RXF 393 renal
SF-268 CNS = system: SF-268 CNS
SF-295 CNS = system: SF-295 CNS
SF-539 CNS = system: SF-539 CNS
UACC-257 melanoma = system: UACC-257 melanoma
M14 melanoma = system: M14 melanoma

Structure (SMILES) | growth (NCI-H23 lung) | growth (NCI-H226 lung) | growth (NCI-H322M lung) | growth (HOP-62 NSCLC) | growth (NCI-H460 lung) | growth (HOP-92 NSCLC) | growth (NCI-H522 lung) | growth (A549/ATCC NSCLC) | growth (786-0 renal) | growth (COLO 205 colon) | growth (DU-145 prostate) | growth (K-562 leukemia) | growth (MALME-3M melanoma) | growth (MDA-MB-231 breast) | growth (RXF 393 renal) | growth (SF-268 CNS) | growth (SF-295 CNS) | growth (SF-539 CNS) | growth (UACC-257 melanoma) | growth (M14 melanoma)
N/C(=N\c1nc2ccccc2s1)NC(=O)Nc1cccc2ccccc12 | 29.6% | 66.8% | 41.8% | 34.5% | 10.7% | 48.4% | 5.26% (active) | 27.7% | 34.5% | 3.54% (active) | 23.2% | 9.12% (active) | 59.7% | 52% | -2.29% (active) | 56.4% | 33.3% | -21% (active) | 67.4% | 5.44% (active)
CC([C@H]1CCC2C3CCC4C[C@@H](NC=O)CC[C@]4(C)C3CC[C@@]21C)N(C)C (stereo not given in full) | 30.2% | 43.2% | -4.46% (active) | -55.5% (active) | -59.3% (active) | 0.955% (active) | 56.5% | 15.9% | -88.4% (active) | -83.4% (active) | 34.1% | -39.8% (active) | -57.6% (active) | -13.9% (active) | -51.2% (active) | -70% (active) | -38.8% (active) | -78.4% (active) | -48.3% (active) | -48.8% (active)
CCc1ccc(Oc2c(-c3ccc(OCCc4cccc(C(F)(F)F)c4)cc3O)n[nH]c2C(F)(F)F)cc1 | 4.8% (active) | 52.9% | 76.7% | 76.6% | 2.53% (active) | -5.8% (active) | -20.5% (active) | 55.9% | 91.2% | 100% | 25.6% | 7.94% (active) | 48.8% | 50.2% | 80.7% | 47.7% | 87.6% | 74% | 56.6% | 59.1%
CCOC(=O)CCN(C(=O)Nc1ccccc1)C1CCCCC1 | 102% | 115% | 110% | 86.8% | 102% | 111% | 99.2% | 132% | 91.5% | 139% | 100% | 132% | 113% | 110% | 177% | 104% | 108% | 98.9% | 119% | 108%
CCN1C(=O)N(CC)C2Nn3c(s/c(=C4\C(=O)Nc5ccccc54)c3=O)=NC21 (stereo not given) | 48.6% | 79.3% | 71.5% | 68.4% | 23.7% | 69.7% | 15.4% | 55.1% | 32% | 19.5% | 10.2% | 20.2% | 56.5% | 48.3% | -1.37% (active) | 64.9% | 56.6% | 10.9% | 67.4% | 14.9%
C=C1C(=O)O[C@H]2[C@H]1CC/C(COC(=O)CCC(=O)NCCOCCOCC(=O)Nc1ccc(OC)c(C(N)=O)c1O)=C\CC[C@@]1(C)O[C@@H]21 | 101% | 55.5% | 101% | 90.3% | 79.3% | 68.6% | 26.5% | 91.4% | 91.8% | 63.7% | 101% | 86.2% | 92.7% | 95.2% | 67.9% | 95.2% | 97.3% | 88.8% | 77.6% | 93.3%
CCN(CC)CCCNc1nc2ccccc2c2c(=O)c3cc(Cl)ccc3sc12 | 86.5% | 82.1% | 84.5% | 74.4% | 8.8% (active) | 36.9% | 73.8% | 64.7% | 75.7% | 56.3% | 54.4% | -44.2% (active) | 84.6% | -9.32% (active) | 76% | 55.6% | 104% | 58.3% | 102% | 1.36% (active)
Oc1ccc(Cl)cc1Cc1cc(Cl)cc(Cl)c1O | 9.44% (active) | 90.1% | 29.9% | 22.9% | 20.9% | -24.9% (active) | 38.9% | 46.8% | 59.5% | 114% | 33.2% | 5.3% (active) | -19.5% (active) | 69.2% | 74% | 42.3% | -15.1% (active) | 19.8% | 74.1% | 65.9%
c1ccc2cc(C[n+]3ccn(CCCCCCCCCCCCn4cc[n+](Cc5ccc6ccccc6c5)c4)c3)ccc2c1 | -80.3% (active) | -42.1% (active) | -18.4% (active) | -58% (active) | -69.9% (active) | -68.2% (active) | -74.2% (active) | -74.2% (active) | 1.28% (active) | -67.5% (active) | -46.5% (active) | -59% (active) | -76.7% (active) | -74% (active) | -52.2% (active) | -79.5% (active) | -40.3% (active) | -78.6% (active) | -67.5% (active) | -44.9% (active)
CCN1C(=O)N(CC)C2Nn3c(s/c(=C4\C(=O)N(CCC(C)C)c5ccccc54)c3=O)=NC21 (stereo not given) | 87.8% | 83.9% | 92.4% | 89.2% | 106% | 73.2% | 50.4% | 90% | 57.1% | 73.2% | 96.3% | 26.1% | 79.8% | 78.3% | 84.5% | 82.5% | 98.5% | 86.8% | 66.3% | 56.6%
N#Cc1ccc(NC(=O)c2sc3nc4c(cc3c2N)C(=O)CCC4)cc1 | 106% | 93.7% | 103% | 101% | 85.9% | 95.6% | 103% | 92.5% | 97.8% | 109% | 94.9% | 108% | 89.3% | 109% | 119% | 102% | 82.4% | 99.8% | 106% | 106%
Cc1cc(=O)[nH]c(=O)n1Cc1cn(-c2c3ccccc3nc3ccccc23)nn1 | 94% | 105% | 105% | 95.6% | 99.3% | 67.6% | -74.3% (active) | 92.3% | 79.4% | 96.1% | 15.7% | 7.13% (active) | 93.6% | 77.3% | 90.7% | 90.4% | 102% | 98.9% | 67% | 97.8%
COc1ccc(NC2=C(Br)C(=O)C(C)=C(C)C2=O)cc1 | 79.7% | 75.5% | 89.9% | 84.2% | 99.9% | -73.6% (active) | 87.6% | 99.5% | 103% | 115% | 106% | -2.92% (active) | 94.4% | -55.4% (active) | 102% | 98% | 98.9% | 90.6% | 72.8% | 97%
O=c1cc(SCc2ccccc2)nc[nH]1 | 108% | 104% | 105% | 91.1% | 112% | 100% | 116% | 103% | 95% | 133% | 121% | 113% | 111% | 113% | 124% | 106% | 100% | 108% | 108% | 106%
Cc1nn(-c2ccccc2)c(-n2ccnc2)c1/C=N/Nc1nc(-c2ccc(Cl)c(Cl)c2)cs1 | 12.5% | 51.9% | 76% | 10.8% | 3.5% (active) | -22.9% (active) | 31.5% | -8.24% (active) | 20.7% | 52.1% | 2.44% (active) | 18.7% | 22.5% | 6.68% (active) | -1.62% (active) | 41.8% | 57.7% | 59.3% | 62.7% | 45.1%
